Results taken from ChEMBL document CHEMBL3988442, “University of Dundee, Small-Polar-MMV Screening Library” (2021).
“And” between values parts separate entries of the source, which are not always exact repeats. Equal entries are not always repeated. For part of these data: Potency and affinity values are given separately.

Tests used:
Set-up in all cases: scale not given: direction of the effect not stated beside the values
[1] = target: Protein translocase subunit SecA (Escherichia coli (strain K12)) (UniProt P10408); assay: Assay to Identify E. coli SecA ATPase Inhibitors; format: functional; settings: 30 µM
Protein translocase subunit SecA (Escherichia coli (strain K12)), sequence (P10408 whole entry): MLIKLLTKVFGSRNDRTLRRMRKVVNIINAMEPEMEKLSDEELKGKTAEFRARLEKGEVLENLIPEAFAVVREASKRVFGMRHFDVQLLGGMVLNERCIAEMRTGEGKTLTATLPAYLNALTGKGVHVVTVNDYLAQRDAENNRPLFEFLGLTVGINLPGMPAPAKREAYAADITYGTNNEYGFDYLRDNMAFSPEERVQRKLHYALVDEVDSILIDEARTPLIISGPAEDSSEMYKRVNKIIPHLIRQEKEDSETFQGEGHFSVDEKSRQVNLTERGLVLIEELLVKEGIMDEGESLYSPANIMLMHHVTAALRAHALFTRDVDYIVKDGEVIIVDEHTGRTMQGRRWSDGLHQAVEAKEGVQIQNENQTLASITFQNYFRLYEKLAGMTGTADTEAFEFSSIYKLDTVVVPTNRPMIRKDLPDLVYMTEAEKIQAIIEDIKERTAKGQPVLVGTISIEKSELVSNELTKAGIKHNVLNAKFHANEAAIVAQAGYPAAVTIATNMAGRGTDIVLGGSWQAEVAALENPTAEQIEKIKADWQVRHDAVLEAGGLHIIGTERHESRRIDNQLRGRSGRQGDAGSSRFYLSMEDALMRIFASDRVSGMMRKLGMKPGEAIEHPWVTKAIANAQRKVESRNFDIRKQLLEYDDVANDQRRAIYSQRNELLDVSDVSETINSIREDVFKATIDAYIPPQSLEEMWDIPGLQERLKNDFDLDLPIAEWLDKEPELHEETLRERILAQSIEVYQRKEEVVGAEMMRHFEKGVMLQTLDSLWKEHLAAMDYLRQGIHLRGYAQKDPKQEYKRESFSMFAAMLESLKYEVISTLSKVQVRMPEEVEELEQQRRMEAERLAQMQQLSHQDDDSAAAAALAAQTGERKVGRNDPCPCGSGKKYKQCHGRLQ

[2] = target: T1, Ubiquitin-activating enzyme e1, putative (Leishmania donovani (strain BPK282A1)) (UniProt E9BSI1); assay: Leishmania donovani Ubiquitin Activating Enzyme (LdE1); format: functional; settings: 30 µM
T1 sequence (whole entry): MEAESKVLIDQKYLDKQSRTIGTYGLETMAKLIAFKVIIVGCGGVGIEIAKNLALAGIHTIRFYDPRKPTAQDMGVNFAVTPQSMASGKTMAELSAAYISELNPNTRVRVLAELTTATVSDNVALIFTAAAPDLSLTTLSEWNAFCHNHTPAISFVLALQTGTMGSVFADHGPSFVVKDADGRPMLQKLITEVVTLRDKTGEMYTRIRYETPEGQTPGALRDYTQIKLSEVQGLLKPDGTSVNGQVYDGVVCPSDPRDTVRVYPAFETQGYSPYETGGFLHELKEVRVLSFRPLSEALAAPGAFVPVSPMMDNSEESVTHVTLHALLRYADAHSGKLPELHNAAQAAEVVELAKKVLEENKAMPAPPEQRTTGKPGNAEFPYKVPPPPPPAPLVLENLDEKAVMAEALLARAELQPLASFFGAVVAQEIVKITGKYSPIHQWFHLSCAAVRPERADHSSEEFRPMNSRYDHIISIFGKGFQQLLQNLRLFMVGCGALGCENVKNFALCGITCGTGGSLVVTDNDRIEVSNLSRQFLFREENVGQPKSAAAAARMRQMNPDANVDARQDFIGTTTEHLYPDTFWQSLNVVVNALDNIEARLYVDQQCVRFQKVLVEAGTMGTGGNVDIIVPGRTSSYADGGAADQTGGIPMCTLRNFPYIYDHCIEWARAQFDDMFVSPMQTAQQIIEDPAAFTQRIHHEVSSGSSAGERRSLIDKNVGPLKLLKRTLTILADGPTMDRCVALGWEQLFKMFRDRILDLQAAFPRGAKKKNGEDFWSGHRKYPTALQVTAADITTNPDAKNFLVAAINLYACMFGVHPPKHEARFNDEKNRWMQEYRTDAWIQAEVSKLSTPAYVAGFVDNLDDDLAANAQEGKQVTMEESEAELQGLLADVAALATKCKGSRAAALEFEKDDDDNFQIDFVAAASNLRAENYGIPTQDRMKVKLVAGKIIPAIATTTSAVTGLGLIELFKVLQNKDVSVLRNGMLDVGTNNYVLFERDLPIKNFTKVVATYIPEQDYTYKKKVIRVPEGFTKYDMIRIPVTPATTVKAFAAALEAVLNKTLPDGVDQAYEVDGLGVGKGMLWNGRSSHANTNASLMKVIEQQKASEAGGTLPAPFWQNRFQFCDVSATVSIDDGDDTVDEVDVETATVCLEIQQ

[3] = target: AMP-activated protein kinase, AMPK (Homo sapiens) (UniProt P54646+O43741+P54619+Q9UGJ0+Q9Y478+Q13131+Q9UGI9); assay: AMP-dependent Kinase enzyme assay. An in vitro enzyme assay that detects ADP turnover that is directly proportional to AMPK activity. This uses naive AMPK that is activated during the assay with MK-8722; format: functional; settings: 30 µM
[4] = target: Sialic acid-binding Ig-like lectin 9 (Homo sapiens) (UniProt Q9Y336); assay: Hs-Siglec9 ALPHAscreen SOP 20170721; settings: 10 µM
Sialic acid-binding Ig-like lectin 9 (Homo sapiens), sequence (Q9Y336 whole entry): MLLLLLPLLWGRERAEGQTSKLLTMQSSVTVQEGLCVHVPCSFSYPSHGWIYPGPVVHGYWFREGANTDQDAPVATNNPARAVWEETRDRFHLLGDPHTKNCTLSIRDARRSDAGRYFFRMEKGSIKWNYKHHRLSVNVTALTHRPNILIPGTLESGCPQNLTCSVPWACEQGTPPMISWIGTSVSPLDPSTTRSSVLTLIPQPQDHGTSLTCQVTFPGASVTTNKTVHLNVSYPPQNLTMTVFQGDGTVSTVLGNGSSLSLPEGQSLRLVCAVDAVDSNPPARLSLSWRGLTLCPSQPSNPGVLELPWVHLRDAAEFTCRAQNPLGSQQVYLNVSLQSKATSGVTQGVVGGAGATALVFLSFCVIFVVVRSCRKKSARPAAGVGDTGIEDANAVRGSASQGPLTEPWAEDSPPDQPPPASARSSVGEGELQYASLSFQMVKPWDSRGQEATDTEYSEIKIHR

Trypanosoma cruzi = assay: Trypanosoma cruzi phosphomannomutase and mannose-1-phosphate guanylyltransferase assay; format: functional; settings: 10 µM
[5] = target: T2, Arginase-2, mitochondrial (Homo sapiens) (UniProt P78540); assay: in vitro enzyme assay to detect the production of urea directly proportional to the activity of Arginase II; format: functional; settings: 33.3 µM; further: in the data most compounds retested in dose-response had high values
T2 sequence (whole entry): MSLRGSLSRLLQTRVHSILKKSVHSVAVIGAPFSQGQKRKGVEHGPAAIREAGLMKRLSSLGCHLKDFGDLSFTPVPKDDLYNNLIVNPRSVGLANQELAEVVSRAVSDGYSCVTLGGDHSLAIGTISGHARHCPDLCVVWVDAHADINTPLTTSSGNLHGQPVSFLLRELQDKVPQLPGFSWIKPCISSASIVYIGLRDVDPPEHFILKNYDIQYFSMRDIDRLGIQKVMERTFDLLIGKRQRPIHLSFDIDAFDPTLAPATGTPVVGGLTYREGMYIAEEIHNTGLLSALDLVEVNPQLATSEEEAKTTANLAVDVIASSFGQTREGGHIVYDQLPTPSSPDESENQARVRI

[6] = target: T3, Proteasome subunit beta (Trypanosoma cruzi) (UniProt O96673); assay: Trypanosoma cruzi proteasome chymotrypsin-like activity (TcProtChymo) assay.; further: in the data most compounds retested in dose-response had high values; format: functional; settings: 9.37 µM
T3 sequence (whole entry): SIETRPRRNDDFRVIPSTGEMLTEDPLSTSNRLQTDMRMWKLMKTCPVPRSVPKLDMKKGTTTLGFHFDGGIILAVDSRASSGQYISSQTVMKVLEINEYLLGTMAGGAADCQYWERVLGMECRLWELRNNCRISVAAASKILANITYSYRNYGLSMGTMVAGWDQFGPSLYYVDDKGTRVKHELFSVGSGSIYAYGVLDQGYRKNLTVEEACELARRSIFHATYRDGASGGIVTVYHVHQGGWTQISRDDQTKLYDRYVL

Homo sapiens = species: Homo sapiens; assay: To identify inhibition of the IFN signalling (Jak-Stat) pathway via expression of an eGFP reporter gene under the control of an IFN-stimulated response element (ISRE) containing MxA promoter.; format: functional; settings: 30 µM
[7] = target: T4, Tyrosyl-tRNA synthetase, putative (Trypanosoma cruzi (strain CL Brener)) (UniProt Q4DSP6); assay: Trypanosoma cruzi tyrosyl tRNA synthetase (TcYRS) _High Tyrosine SOP; format: functional; settings: 30 µM; further: in the data most compounds retested in dose-response had high values
T4 sequence (whole entry): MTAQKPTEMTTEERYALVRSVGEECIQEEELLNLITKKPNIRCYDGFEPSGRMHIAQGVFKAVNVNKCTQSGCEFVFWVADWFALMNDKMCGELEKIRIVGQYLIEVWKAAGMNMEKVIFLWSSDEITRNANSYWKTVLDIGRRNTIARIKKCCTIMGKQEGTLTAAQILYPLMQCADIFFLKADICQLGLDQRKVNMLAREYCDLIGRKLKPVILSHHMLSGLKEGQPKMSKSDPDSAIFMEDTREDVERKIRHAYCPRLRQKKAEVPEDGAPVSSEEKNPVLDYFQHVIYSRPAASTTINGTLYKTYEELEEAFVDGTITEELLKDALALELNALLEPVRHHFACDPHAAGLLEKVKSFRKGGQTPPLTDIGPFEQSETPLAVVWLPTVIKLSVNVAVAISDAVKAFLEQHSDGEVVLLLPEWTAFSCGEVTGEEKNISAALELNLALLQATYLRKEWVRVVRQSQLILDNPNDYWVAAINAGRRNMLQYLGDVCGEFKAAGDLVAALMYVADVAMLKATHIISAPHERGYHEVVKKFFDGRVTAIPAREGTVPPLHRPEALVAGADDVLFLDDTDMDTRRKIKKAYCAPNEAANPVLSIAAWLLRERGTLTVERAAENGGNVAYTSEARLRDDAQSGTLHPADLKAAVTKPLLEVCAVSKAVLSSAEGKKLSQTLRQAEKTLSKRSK

[8] = target: T4, Tyrosyl-tRNA synthetase, putative (Trypanosoma cruzi (strain CL Brener)); assay: Trypanosoma cruzi tyrosyl tRNA synthetase (TcYRS) SOP; format: functional; settings: 30 µM
[9] = target: Chromo domain-containing protein 1 (Saccharomyces cerevisiae (strain ATCC 204508 / S288c) (Baker's yeast)) (UniProt P32657); assay: ScCHD-1 Enzyme Inhibition Assay; format: functional; settings: 30 µM; further: in the data most compounds retested in dose-response had high values
Chromo domain-containing protein 1 (Saccharomyces cerevisiae (strain ATCC 204508 / S288c) (Baker's yeast)), sequence (P32657 whole entry, the tested form may be a part): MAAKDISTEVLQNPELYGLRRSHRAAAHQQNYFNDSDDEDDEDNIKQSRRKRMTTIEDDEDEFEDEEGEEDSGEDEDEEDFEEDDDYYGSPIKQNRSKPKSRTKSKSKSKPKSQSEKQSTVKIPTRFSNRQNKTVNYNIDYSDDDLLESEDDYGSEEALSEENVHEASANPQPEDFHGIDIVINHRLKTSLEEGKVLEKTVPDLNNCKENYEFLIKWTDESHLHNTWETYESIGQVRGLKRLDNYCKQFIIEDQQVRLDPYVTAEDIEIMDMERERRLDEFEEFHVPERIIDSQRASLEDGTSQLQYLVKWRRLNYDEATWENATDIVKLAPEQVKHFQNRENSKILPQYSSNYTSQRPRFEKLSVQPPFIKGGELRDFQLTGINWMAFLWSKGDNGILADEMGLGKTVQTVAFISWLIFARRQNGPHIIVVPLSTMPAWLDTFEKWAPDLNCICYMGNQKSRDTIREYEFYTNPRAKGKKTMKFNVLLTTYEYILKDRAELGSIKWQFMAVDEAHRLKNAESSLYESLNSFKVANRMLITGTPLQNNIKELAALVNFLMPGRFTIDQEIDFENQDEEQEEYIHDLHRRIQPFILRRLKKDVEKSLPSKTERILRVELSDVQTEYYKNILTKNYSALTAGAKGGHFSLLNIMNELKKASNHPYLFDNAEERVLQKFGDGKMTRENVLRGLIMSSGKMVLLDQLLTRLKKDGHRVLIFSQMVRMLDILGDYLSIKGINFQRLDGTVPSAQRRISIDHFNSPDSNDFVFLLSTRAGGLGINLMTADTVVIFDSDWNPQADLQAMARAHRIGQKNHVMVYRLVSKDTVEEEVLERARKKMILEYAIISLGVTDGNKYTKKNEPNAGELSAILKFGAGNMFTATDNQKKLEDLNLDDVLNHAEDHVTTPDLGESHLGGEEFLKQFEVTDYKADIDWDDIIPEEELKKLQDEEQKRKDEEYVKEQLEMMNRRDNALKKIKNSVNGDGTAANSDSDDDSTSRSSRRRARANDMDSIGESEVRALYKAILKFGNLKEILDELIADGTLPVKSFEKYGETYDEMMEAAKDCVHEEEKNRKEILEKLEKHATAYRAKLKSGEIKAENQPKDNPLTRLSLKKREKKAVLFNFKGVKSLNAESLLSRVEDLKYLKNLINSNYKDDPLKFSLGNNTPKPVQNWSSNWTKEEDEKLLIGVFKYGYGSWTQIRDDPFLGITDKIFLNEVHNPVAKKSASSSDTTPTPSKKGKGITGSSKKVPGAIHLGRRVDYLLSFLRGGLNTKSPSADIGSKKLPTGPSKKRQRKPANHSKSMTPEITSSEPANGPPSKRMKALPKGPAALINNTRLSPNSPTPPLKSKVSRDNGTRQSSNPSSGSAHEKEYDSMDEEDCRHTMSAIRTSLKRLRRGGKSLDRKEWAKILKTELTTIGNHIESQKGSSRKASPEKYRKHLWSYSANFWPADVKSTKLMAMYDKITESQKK

N/A = assay: Trypanosoma cruzi proteasome luciferase counter-screen; format: functional; settings: 9.37 µM

Structure (SMILES) | Percent Effect [1] [%] | Percent Effect [2] [%] | Percent Effect [3] [%] | Percent Effect [4] [%] | Percent Effect (Trypanosoma cruzi) [%] | Percent Effect [5] [%] | Percent Effect [6] [%] | Percent Effect (Homo sapiens) [%] | Percent Effect [7] [%] | Percent Effect [8] [%] | Percent Effect [9] [%] | Percent Effect (N/A)
CCn1c(N)nc2cc(C(=O)NCc3ccccc3Cl)cnc21 | -5.22 | 8.22 | 1.39 | -1.08 | -0.196 | 5.91 | 14.9 | 5.03 | 7.53 | 17.5 | -4.29 | 
CCN(CC)C(=O)CCn1ncc2c(Cl)cccc21 | -0.381 | 1.33 | 3.83 | 7.06 | -5.89 | -17.1 | 16.1 | 0.421 | 0 | 2.56 | -11.2 | 
CC(C)Oc1cc(N2C[C@@H](C)O[C@@H](C)C2)nc(N)n1 | -1.28 | 8.11 | -16.9 | -0.905 | 0 | -17.1 | 12.8 | 3.78 | 10.1 | 12.2 | -1.35 | 
CC(NC(=O)Cn1cccn1)c1cccnc1 (centres undefined) | -4.41 | 8 | -4.08 | 11 | 8.67 | 6.25 | 1.92 | 10.3 | 3.83 | 13.6 | -3.89 | 
COCCO[C@@H]1C[C@H]2CN(C(=O)c3cnccn3)CCN2C1 | -2.84 | 5.33 | -0.698 | 4.55 | -0.965 | -39.6 | 4.79 | -8.37 | 0 | -15 | -3.81 | 
CNc1cc2c(nn1)CCN(C(=O)c1cccc3c1OCO3)C2 | -5.03 | 5.2 | -9.97 | 7.76 | 3.75 | 2.49 | -5.07 | -5.98 | 4.85 | 7.32 | -2.55 | 
O=C(O)C1(Cc2ccccc2Cl)CCN(c2ncccc2F)CC1 | -0.132 | 5.41 | -2.78 | 5.67 | 1.54 | 1.91 | 19.5 | 7.74 | 6.88 | 2.44 | -3.4 | 
C=Cn1ncc(CN2C[C@@H]3CCCN3C[C@@H]2Cc2ccccc2)c1C | -3.58 | 4.05 | 3.48 | 4.39 | 2.37 | 0.696 | 11.2 | 26.4 | 6.45 | 14.3 | -13 | 
CC(C)c1nccn1CCCNC(=O)c1ccc(-c2cncnc2)nc1 | -0.347 | 8 | -10.9 | 8.21 | 3.21 | 7.29 | 16.2 | 17.9 | 4.92 | 13.6 | -5.5 | 
CCN(C1CCS(=O)(=O)C1)S(=O)(=O)c1cccc2cc(C)cnc12 (centres undefined) | -4.6 | 21.1 | 5.96 | -4.93 | -4.01 | 3.96 | 4.99 | 14.3 | 6.4 | 18.5 | -6.57 | 
CNC(=O)C1Cn2ccnc2C2(CCN(CCF)CC2)O1 (centres undefined) | -1.42 | 5.2 | 2.6 | -5.27 | -8.97 | 0.645 | 13.1 | 15.2 | 3.17 | 3.85 | -5.68 | 
CCCN1CCCn2nc(CNC(=O)CCc3scnc3C)cc2C1 | -2.71 | 20.8 | -13.3 | 19.9 | 3.98 | 8.39 | 16.7 | -7.34 | 5.26 | 17.9 | -7.37 | 
CCc1nc(C2CCCN(C(=O)c3ccc4[nH]nnc4c3)C2)no1 (centres undefined) | -3.01 | 0 | 1.62 | 0.134 | -4.8 | 4 | 17.2 | 11.3 | 0 | 0 | -11.2 | 
O=C(NCC1CCCO1)c1c(-n2cnnn2)sc2c1CCC2 (centres undefined) | -5.27 | 5.26 | 6.31 | -1.47 | -2.82 | 3.55 | 17.6 | -12.3 | 3.19 | 7.79 | -4.34 | 
Cc1cnn(CC2CCCCN2Cc2nc(-c3ccoc3)no2)c1 (centres undefined) | -1.89 | 16.2 | -6.06 | 4.87 | 5.19 | -5.61 | 7.75 | 21.5 | 8.37 | 23.5 | -6.74 | 
Cc1cnn(CC2CCCN2C(=O)c2cc3ccccc3[nH]c2=O)c1 (centres undefined) | -8.51 | 7.79 | -12.6 | -10 | -5.97 | -1.9 | 8.49 | 15 | 1.91 | 7.06 | -15.3 | 
Cc1c(C2CCCN(C(=O)Cc3ccccn3)C2)n2c(nc1=O)CCC2 (centres undefined) | -4 | 12.2 | 4.92 | -3.29 | -5.53 | 0.696 | 15.3 | 14.5 | 6.45 | 6.49 | -11.6 | 
CCc1nsc(NC2CCCn3nc(CC)nc32)n1 (centres undefined) | -6.19 | 8 | -4.68 | 26 | 7.3 | 6.25 | 13.6 | 0.363 | 3.83 | 13.6 | -7.22 | 
CN(Cc1cc[nH]n1)C(=O)c1cccc(CCC(C)(C)O)c1 | -4.29 | -2.67 | 0.5 | 1.39 | -5.16 | -0.521 |  | -13.1 | 0.546 | 3.7 | -5.03 | 6.9% and 8.45%
O=C(c1ccncc1)N1CCC(c2nc(O)cc(-c3ccncc3)n2)C1 (centres undefined) | -4.75 | 21.3 | 0.106 | -1.99 | 0.984 | -2.1 |  | 4.05 | 6.38 | 14.1 | -6.07 | 6.33% and 4.26%
NCc1cnn(-c2ccccc2C(=O)NCCCn2ccnc2)c1 | -3.74 | 6.76 | 9.61 | -1.25 | -3.16 | -1.16 | 0.312 | 4.01 | 7.53 | 11.7 | -2.44 | 
Cc1ccc2oc(CNC(C)c3nnc4n3CCCC4)cc2c1 (centres undefined) | -2.09 | -10.8 | -8.92 | -1.29 | 0.781 | -2.5 | 10.6 | 17.8 | 11.9 | 15.8 | 1.91 | 
CCOC(=O)CCNC(=O)N1CCN(c2nc3ccccc3n2C)CC1 | -1.65 | 10.4 | 1.91 | 4.46 | -5.42 | -266 | 12.2 | -4.19 | 2.12 | 16.7 | -7.17 | 
COc1ccc(C(=O)N2CCCC(CNS(C)(=O)=O)C2)cc1F (centres undefined) | -4.66 | 8.11 | -5.72 | 6.16 | -3.3 | 2.4 | 0.18 | 6.39 | 5.42 | 16.1 | -6.29 | 
